# Rows were chosen to be rich in hits. Some 6.7% of all compounds tested hit in one or more screens of this group.
# KB-3-1 tox: qHTS assay for MDR1-selective chemotherapeutics: Primary screen using the parental adenocarcinoma cell KB-3-1; KB-3-1 viability, CellTiter-Glo ATP luminescence, 72 h; Potency, µM (top dose mostly 46.1 µM), most hits filed as cytotoxic; actives 1.4% (n = 400,000); also: nearly all actives have a fitted effect of over 60% in size
#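 72 h, 37 °C compound treatment of KB-3-1 parental cells; CellTiter-Glo added, 10 min, luminescence read. Data corrected against DMSO-only plates and normalized before curve fitting.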
# KB-V1 cytotox: qHTS assay for MDR1-selective chemotherapeutics: Primary screen using the drug-selected MDR subline cells KB-V1. KB-V1 MDR cells viability, CellTiter-Glo, 72 h. Potency, µM (top dose mostly 46.1 µM), hits mostly cytotoxic. actives 3.4% (n = 400,000). AID 1347076, 2019; also: nearly all actives have a fitted effect of over 60% in size
#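 Cells of the MDR subline KB-V1 are plated, dosed with compound at multiple concentrations, and incubated 72 h at 37 degrees C; CellTiter-Glo is then added and luminescence read after 10 min.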
# MCF10A rerep: A quantitative high throughput screen for small molecules that induce DNA re-replication in MCF 10a normal breast cells; MCF 10A DNA re-replication, Hoechst nuclear intensity, 48 h; Potency, µM (doses to about 46.1 µM), most hits filed as activators; actives 2.9% (n = 350,000); also: nearly all actives have a fitted effect of over 50% in size
# SW480 rerep: A quantitative high throughput screen for small molecules that induce DNA re-replication in SW480 colon adenocarcinoma cells. SW480 DNA re-replication, Hoechst DNA content imaging, 48 h. Potency, µM (doses to about 46.1 µM), usual class: activators. actives 1.8% (n = 340,000). AID 624297, 2012; also: nearly all actives have a fitted effect of over 55% in size
#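 Treated cells incubate 48 hr (37 C, 5% CO2), are stained 40 min with Hoechst, and nuclear fluorescence is enumerated; a rise in nuclei with high DNA signal marks re-replication.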
# PINK1 modulator: A Quantitative High throughput Screen to Identify Chemical Modulators of PINK1 Expression | PINK1 immunofluorescence, high-content cytometry, 24 h | Potency, µM (doses to about 76.6 µM), actives largely listed as activators | actives 0.2% (n = 410,000) | AID 624263, 2012; active = well fitted activation curve with a large enough effect; inconclusive = small, poorly fitted or top-dose-only effect; cell line not stated here; also: nearly all actives have a fitted effect of over 65% in size
#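 Fluorescence from anti-PINK1 antibody, together with nuclear and cell stains, was scanned on a laser-scanning cytometer. Before staining, stable-line cells were incubated 24 hours with compounds at 5 concentrations; primary antibody 12 h at 10 degrees C.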
# Numbers stand for hits; – = inactive; ? = inconclusive; · = not tested or not shown; [ ] = dose if it differs, or a comment. Unless noted, calls follow the shape of the dose curve; as a rule, active = well fitted curve in the direction sought with a large enough effect; inconclusive = small, poorly fitted or top-dose-only effect, or another doubt; inactive = no such curve, though single readings can be large; an effect the other way counts as inactive or inconclusive.
SMILES,KB-3-1 tox,KB-V1 cytotox,MCF10A rerep,SW480 rerep,PINK1 modulator
O=C(Oc1c(Cl)cc(Cl)c2cccnc12)N1CCOCC1,–,–,–,–,–
C=CCOc1ccccc1C(=O)/C=C1/C(=O)Nc2ccccc21,?,–,3.7µM,?,–
O=C1Nc2ccccc2C1=Nc1ccccc1-c1ccccc1,?,?,–,–,–
COc1ccc(S(=O)(=O)N2CCCCCC2)cc1C(=O)N(C)Cc1ccc(C(C)(C)C)cc1,?,?,18.4µM,–,?
CCc1nnc(NC(=O)CSc2nnc(C3CC3)n2C)s1,–,–,–,–,–
O=C1OCCN1C(=O)[C@H]1[C@H](c2ccccc2)C(c2cccc(Cl)c2)=NN1c1ccc(Br)cc1,–,–,?,2.1µM,–
CC(C)C(OC(=O)C1=Cc2ccccc2OC1)C(=O)NCC1CCCO1 (configuration not stated),–,–,16.4µM,–,?
NC(=O)c1ccsc1NC(=O)COC(=O)/C=C/c1ccccc1,–,–,–,–,–
CN(C)S(=O)(=O)N(CC(=O)Nc1ccc(F)c(F)c1)c1ccccc1,–,21µM,–,–,–
CCN(CC)S(=O)(=O)c1ccc(N2CCCC2)c(NC(=O)Cc2ccc(OC)cc2)c1,–,23µM,?,–,–
O=C(c1c(Cl)nc2sccn12)N1CCN(c2cccc(Cl)c2)CC1,1.6µM,?,4.1µM,2.9µM,–
CC(=O)Nc1cccc(-c2ccnc3c2CC(C(=O)NCCc2ccccc2)O3)c1 (configuration not stated),–,–,·,·,–
Cc1[nH]n(-c2ccccc2)c(=O)c1/C=N/N(C)c1ccccc1,–,15µM,–,?,–
C/C=C/c1ccc2c(c1)O[C@H](CN(C)C(=O)NC1CCCC1)[C@H](C)CN([C@H](C)CO)S2(=O)=O,–,–,·,·,–
COc1cccc(-c2ccc3c(c2)N(Cc2cccc(F)c2)C(=O)C(C)S3)c1 (configuration not stated),–,–,·,·,–
CC1CCCN(C(=O)COC(=O)c2cccc(NS(=O)(=O)c3ccccc3)c2)C1 (configuration not stated),–,–,–,–,–
Cc1cccc(/C=N/NC(=O)c2ccc(NC(=O)c3ccc(Cl)cc3)cc2)n1,?,–,–,–,–
CC(C)(C)OC(=O)N1CCCN(C(c2ccnc3ccccc23)c2nnnn2-c2ccc3c(c2)OCCO3)CC1 (configuration not stated),?,–,·,·,–
O=C1NC(=O)C(c2cn(-c3ccccc3)nc2-c2ccc(F)cc2)N1 (configuration not stated),–,–,18.4µM,?,–
Cc1ccc(CNC(=O)C2CCCN(S(=O)(=O)c3c(C)noc3/C=C/N(C)C)C2)cc1 (configuration not stated),–,–,15µM,–,–
COc1ccc(-n2c(CNC(=O)c3ccc(OC)cc3OC)nnc2SC)cc1,·,·,·,·,–
CC(C)(C)n1nnnc1C(c1cc2ccccc2o1)N(Cc1ccccc1)Cc1ccccc1 (configuration not stated),?,20.6µM,·,·,–
COc1ccc(-c2nc3cnccn3c2NCc2ccccc2)cc1SC1CCCCC1,–,–,11.6µM,?,–
Cc1cccc(-c2nc(Nc3cccc(O)c3)c3ccccc3n2)c1,–,–,21µM,–,–
CCC(C)NC(=O)c1ccc2c(c1)N=C(C)c1cc(C)ccc1S2 (configuration not stated),5.17µM,–,·,·,–
SMILES,KB-3-1 tox,KB-V1 cytotox,MCF10A rerep,SW480 rerep,PINK1 modulator
C/C(=N\Nc1nc(C)cc(-c2ccccc2)n1)c1ccc(O)cc1,–,?,–,?,–
Cc1ccsc1/C=C1\SC(N2CC(C)OC(C)C2)=NC1=O (configuration not stated),?,18.4µM,–,–,–
O=C(CSc1nnc(-c2cccc(F)c2)o1)Nc1nncs1,–,–,–,–,–
Cc1ccc(-c2cnc3ccccc3n2)cc1C,–,–,18µM,–,–
CC1(C)OC(=O)C(=Cc2ccc(-c3ccc(S(N)(=O)=O)cc3)o2)C(=O)O1,–,–,18.4µM,?,–
COc1cccc(CCNC(=O)c2c(O)nc3c(C)cccn3c2=O)c1,–,?,·,·,–
Cc1ccc(N(CC(=O)NCc2ccc(OC(C)C)cc2)S(=O)(=O)N(C)C)cc1,–,–,·,·,–
CCCCn1c(N)c(N(Cc2ccccc2OC)C(=O)CN2C(=O)NC3(CCCC3)C2=O)c(=O)[nH]c1=O,–,–,–,–,–
Nc1ccc2nc(-c3ccccc3)sc2c1,16.4µM,?,25.9µM,?,–
CCOC(=O)c1ccc(NC(=O)Cc2coc3cc(C)cc(C)c23)cc1,–,–,·,·,–
CC(=O)Nc1cc(C(=O)N(C)Cc2ccco2)ccc1Sc1ccc(Cl)cc1,–,2.91µM,?,–,–
CC(=O)Nc1nonc1NC(=O)CSc1nc2ccccc2o1,–,–,–,21µM,–
Cc1ccc(F)cc1S(=O)(=O)NCc1nc(N2CCCC2)c2cccc(C)c2n1,·,·,·,·,–
COc1cc(OC)c(C(=O)OCC(=O)NC2CCCCCCC2)cc1OC,?,8.2µM,–,–,–
N#CCCN(CCC#N)S(=O)(=O)c1ccc(C(=O)Nc2nc(-c3ccccc3)c(C(=O)c3ccccc3)s2)cc1,–,–,?,–,–
COc1ccc(NC(=O)/C=C/c2ccc(S(=O)(=O)N3CCOCC3)cc2)cc1,–,?,–,–,–
Cc1ccc(-c2nnc(SCC(=O)N/N=C/c3c(C)nn(-c4ccccc4)c3C)n2-c2ccccc2)cc1,?,15µM,?,?,–
FC(F)(F)c1cc(Cl)c2nc(-c3ccccc3)cn2c1,–,–,15µM,–,–
CC(C)NC(=O)c1cc(-c2ccc(Br)cc2)on1,–,–,–,–,10µM
O=C(CSc1ncn(-c2ccccc2)n1)Nc1nc2c(s1)CCCC2,–,–,–,–,?
COc1ccc(OC)c(/C=N\Nc2nccs2)c1,–,–,–,–,–
COc1ccc(CCC(=O)Nc2ccc(-c3noc(-c4ccc(OC)c(OC)c4)n3)cc2)cc1,–,?,?,–,–
O=C1C2C3C=CC(CNS(=O)(=O)c4ccccc4)(O3)C2C(=O)N1c1ccc(Cl)cc1 (configuration not stated),–,?,?,12µM,–
O=C(c1cc(COc2ccc(F)cc2F)on1)N1CC[C@@H]2CCCC[C@H]2C1,–,–,–,–,–
COC(=O)c1sc(S(=O)(=O)N2CCCCC2)c(C(=O)OC)c1C,–,?,–,–,–
CCOC(=O)[C@]12CCCC=C1N(Cc1ccco1)C(=O)[C@H](CC(=O)NCCCCc1ccccc1)C2,?,14.6µM,·,·,–
